Reference: PubChem BioAssay (NCATS)
Results filed as inconclusive are left out. Entries that show only a call come without a potency. Activity calls are given as the source filed them. Calls come from the whole dose curve; as a rule, active = well fitted inhibition curve with a large enough effect; inconclusive = small, poorly fitted or top-dose-only effect; inactive = flat fitted curve, though single readings scatter.

Assays:
Assay in all cases: qHTS profiling for inhibitors of Plasmodium falciparum proliferation (AID 504749); note: nearly all actives have a fitted effect of over 60% in size
Details in all cases: P. falciparum in erythrocytes, SYBR Green DNA, 72 h; series mostly up to 28.7 µM
[1] = test system: CP297
Outline: (§1)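 P. falciparum-infected erythrocytes (0.3% parasitemia, 2.5% hematocrit final) were exposed to compounds for 72 h at 37 C in 5% CO2, then lysed with SYBR Green buffer overnight at room temperature; parasite DNA fluorescence was normalized to artemisinin and DMSO controls.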

[2] = test system: CP305
Outline: as §1

[3] = test system: CP315
Outline: as §1

[4] = test system: CP325
Outline: as §1

[5] = test system: CP329
Outline: as §1

[6] = test system: CP335
Outline: as §1

[7] = test system: DFO2036
Outline: as §1

[8] = test system: DIV14
Outline: as §1

[9] = test system: DIV17
Outline: as §1

[10] = test system: DIV30
Outline: as §1

[11] = test system: Dd2
Outline: as §1

[12] = test system: ECU
Outline: as §1

[13] = test system: FAB9
Outline: as §1

[14] = test system: GB4
Outline: as §1

[15] = test system: HB3
Outline: as §1

[16] = test system: ICS
Outline: as §1

[17] = test system: JCK
Outline: as §1

[18] = test system: N140
Outline: as §1

[19] = test system: P93_24
Outline: as §1

[20] = test system: P94_40
Outline: as §1
Potency is the fitted concentration of half-maximal effect.

SMILES | Potency [1] | Potency [2] | Potency [3] | Potency [4] | outcome [5] | Potency [6] | Potency [7] | Potency [8] | Potency [9] | Potency [10] | Potency [11] | Potency [12] | Potency [13] | Potency [14] | Potency [15] | Potency [16] | Potency [17] | Potency [18] | Potency [19] | Potency [20]
CC(C)NCC(O)COc1ccc(COCCOC(C)C)cc1 (centres undefined) | inactive | inactive | inactive | inactive | inactive | inactive | inactive | inactive | inactive | inactive | inactive | inactive | inactive | inactive | inactive | inactive | inactive | inactive | inactive | inactive
CC(=O)Oc1ccccc1C(=O)O | inactive | inactive | inactive | inactive | inactive | inactive | inactive | inactive | inactive | inactive | inactive | inactive | inactive | inactive | inactive | inactive | inactive | inactive | inactive | inactive
O=C1CCC(N2C(=O)c3ccccc3C2=O)C(=O)N1 (centres undefined) | inactive | inactive | inactive | inactive | inactive | inactive | inactive | inactive | inactive | inactive | inactive | inactive | inactive | inactive | inactive | inactive | inactive | inactive | inactive | inactive
Cc1cn[nH]c1 | inactive | inactive | inactive | inactive | inactive | inactive | inactive | inactive | inactive | inactive | inactive | inactive | inactive | inactive | inactive | inactive | inactive | inactive | inactive | inactive
NCCc1ccc(O)c(O)c1 | inactive | inactive | inactive | inactive | inactive | inactive | inactive | inactive | inactive | inactive | inactive | inactive | inactive | inactive | inactive | inactive | inactive |  | inactive | inactive
Cc1ccc(N(CC2=NCCN2)c2cccc(O)c2)cc1 | inactive | inactive | inactive | inactive | inactive | inactive | inactive | inactive | inactive | inactive | inactive | inactive | inactive | inactive | inactive | inactive | inactive | inactive | inactive | inactive
CCCc1nn(C)c2c(=O)[nH]c(-c3cc(S(=O)(=O)N4CCN(C)CC4)ccc3OCC)nc12 | inactive | inactive | inactive | inactive | inactive | inactive | inactive | inactive | inactive |  | inactive | inactive | inactive | inactive | inactive | 11.2 µM (active) | inactive | inactive | inactive | inactive
O=c1[nH]cnc2[nH]ncc12 | inactive | inactive | inactive | inactive | inactive | inactive | inactive | inactive | inactive | inactive | inactive | inactive | inactive | inactive | inactive | inactive | inactive | inactive | inactive | inactive
CCCCNc1cc(C(=O)O)cc(S(N)(=O)=O)c1Oc1ccccc1 | inactive | inactive | inactive | inactive | inactive | inactive | inactive | inactive | inactive | inactive | inactive | inactive | inactive | inactive | inactive | inactive | inactive | inactive | inactive | inactive
N#Cc1ccc(C(c2ccc(C#N)cc2)n2cncn2)cc1 | inactive | inactive | inactive | inactive | inactive | inactive | inactive | inactive | inactive | inactive | inactive | inactive | inactive | inactive | inactive | inactive | inactive | inactive | inactive | inactive
CC(C[N+](C)(C)C)OC(N)=O (centres undefined) | inactive | inactive | inactive | inactive | inactive | inactive | inactive | inactive | inactive | inactive | inactive | inactive | inactive | inactive | inactive | inactive | inactive | inactive | inactive | inactive
NNCCc1ccccc1 | inactive | inactive | inactive | inactive | inactive | inactive | inactive | inactive | inactive | inactive | inactive | inactive | inactive | inactive | inactive |  | inactive | inactive | inactive | 
Oc1ccc(C2CNCCc3c2cc(O)c(O)c3Cl)cc1 (centres undefined) | inactive | inactive | inactive | inactive | inactive | inactive | inactive | inactive | inactive | inactive | inactive | inactive | inactive |  | inactive |  | inactive | inactive | inactive | inactive
NCCCC(N)(C(=O)O)C(F)F (centres undefined) | inactive | inactive | inactive | inactive | inactive | inactive | inactive | inactive | inactive | inactive | inactive | inactive | inactive | inactive | inactive | inactive | inactive | inactive | inactive | inactive
NS(=O)(=O)c1cc2c(cc1Cl)NC=NS2(=O)=O | inactive | inactive | inactive | inactive | inactive | inactive | inactive | inactive | inactive | inactive | inactive | inactive | inactive | inactive | inactive | inactive | inactive | inactive | inactive | inactive
Clc1cccc(Cl)c1NC1=NCCN1 | inactive | inactive | inactive | inactive | inactive | inactive | inactive | inactive | inactive | inactive | inactive | inactive | inactive | inactive | inactive | inactive | inactive | inactive | inactive | inactive
Nc1ccc(S(=O)(=O)Nc2ccnn2-c2ccccc2)cc1 | inactive | inactive | inactive | inactive | inactive | inactive | inactive | inactive | inactive | inactive | inactive | inactive | inactive | inactive | inactive | inactive | inactive | inactive | inactive | inactive
CCc1ccc(CCOc2ccc(CC3SC(=O)NC3=O)cc2)nc1 (centres undefined) | inactive | inactive | inactive | inactive | inactive | inactive | inactive | inactive | inactive | inactive | inactive | inactive | inactive | inactive | inactive | inactive | inactive | inactive | inactive | inactive
Nc1nc2c(ncn2COCCO)c(=O)[nH]1 | inactive | inactive | inactive | inactive | inactive | inactive | inactive | inactive | inactive | inactive | inactive | inactive | inactive | inactive | inactive | inactive | inactive | inactive | inactive | inactive
Cc1[nH]c(=O)c(C#N)cc1-c1ccncc1 | inactive | inactive | inactive | inactive | inactive | inactive | inactive | inactive | inactive | inactive | inactive | inactive | inactive | inactive | inactive | inactive | inactive | inactive | inactive | inactive
